The full list was thinned out, with hits kept by preference.
Algae TAG accum: increases triacylglycerol in Chlamydomonas reinhardtii; Chlamydomonas reinhardtii TAG, Nile Red fluorescence, 72 h; calls only at 10 µM (by protocol); 44,000 tested, 0.84% active; AID 1159537; call rule not given here;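 note: hits raise Nile Red signal meaning more stored TAG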
* marks the source's active call; other numbers are inactive results; i = inactive; + = active, no number.

SMILES | Algae TAG accum
CC(C)N1CCN(Cc2ccccc2Cl)CC1 | i
CCOc1ccccc1N1CCN(Cc2ccc(OC)cc2)CC1 | i
COc1ccc(/C=C/[N+](=O)[O-])cc1Br | i
O=C(COc1ccccc1)N1CCN(Cc2ccc([N+](=O)[O-])cc2)CC1 | i
CN1CCN(c2cc(N3CCCC3)ccc2[N+](=O)[O-])CC1 | i
Clc1ccc(CN2CCN(Cc3ccc4c(c3)OCO4)CC2)cc1 | i
Cc1ccccc1N1CCN(Cc2ccc(Cl)cc2)CC1 | i
Clc1cccc(N2CCN(Cc3ccccc3Cl)CC2)c1 | i
CCOc1ccc(C(=O)CN2CCOCC2)cc1 | i
OCCN1CCN(Cc2ccccc2)CC1 | i
OCCN1CCN(Cc2ccc(F)c(F)c2)CC1 | i
Oc1ccc(CN2CCN(c3ccccc3Cl)CC2)cc1 | +
Nc1ccc([N+](=O)[O-])cc1C(=O)c1ccc(Cl)cc1 | i
Clc1ccc(CN2CCCCC2c2cccnc2)cc1 (stereo unspecified) | i
Cc1cc(Br)ccc1NC(=O)C(Cl)(Cl)Cl | i
CC/C(=C/c1ccc(O)c(OC)c1)[N+](=O)[O-] | i
CCOc1cc(CN2CCN(c3ccc(F)cc3)CC2)ccc1O | i
O=[N+]([O-])c1ccc(N2CCN(Cc3cccc(F)c3)CC2)cc1 | i
Clc1ccccc1N1CCN(Cc2ccccc2)CC1 | i
Fc1ccc(N2CCN(Cc3ccccc3)CC2)cc1 | +
CN1CCN(Cc2ccc([N+](=O)[O-])cc2)CC1 | i
COc1ccccc1N1CCN(Cc2ccc(C(C)C)cc2)CC1 | i
COc1ccc(CCN(C)Cc2ccc([N+](=O)[O-])cc2)cc1OC | +
COc1cccc(CN2CCN(c3cccc(Cl)c3)CC2)c1 | i
Cc1cccc(N2CCN(Cc3ccc(F)cc3)CC2)c1C | i
SMILES | Algae TAG accum
COc1cc(CN2CCN(C)CC2)cc(OC)c1 | i
COc1cccc(/C=C/[N+](=O)[O-])c1 | i
CC1CN(c2ccc([N+](=O)[O-])cc2)CC(C)N1 (stereo unspecified) | i
CCOc1ccc(CN2CCN(c3ccc(OC)cc3)CC2)cc1 | i
COc1ccc(OC)c(CNCCc2cccc(F)c2)c1 | i
Cc1ccc(C)c(CN2CCN(CCO)CC2)c1 | i
COc1cccc(/C=C/c2nc3ccccc3c(=O)n2-c2ccccc2)c1O | i
CCOc1ccc(CN2CCN(c3ccccc3OC)CC2)cc1 | +
Cc1ccccc1N1CCN(Cc2ccc(O)cc2)CC1 | +
COc1ccc(CCN(C)Cc2ccc([N+](=O)[O-])o2)cc1OC | i
COCCCNC1CCSC1 (stereo unspecified) | i
Cc1cccc(N2CCN(CCc3ccccc3)CC2)c1C | i
Nc1ccc(Br)cc1C(=O)c1ccccc1F | i
Cc1ccc(CN2CCN(c3ccc(F)cc3)CC2)cc1 | +
Fc1ccc(CN2CCN(c3cccc(Cl)c3)CC2)cc1 | +
COc1ccc(OC)c(CN2CCN(c3ccc(Cl)cc3)CC2)c1 | i
Oc1ccc(CN2CCN(Cc3ccccc3)CC2)cc1 | +
COc1ccc(N2CCNCC2)c([N+](=O)[O-])c1 | i
COc1ccc(N2CCN(Cc3ccc(Cl)cc3)CC2)cc1 | +
COc1ccccc1N1CCN(Cc2ccc(Br)cc2)CC1 | i
Cc1ccc(N2CCN(CCc3ccccc3)CC2)cc1 | +
CS(=O)(=O)c1nc2ccccc2c(=O)n1-c1ccccc1 | i
CCOc1ccccc1CN1CCN(c2ccccc2C)CC1 | i
COc1ccc(-c2nc3ccccc3c(=O)n2-c2cccc(OC)c2)cc1 | i
O=C(COc1ccc(Br)cc1Cl)N1CCN(Cc2ccc3c(c2)OCO3)CC1 | i
SMILES | Algae TAG accum
COc1cc(CN2C[C@@H]3C[C@@H](C2)c2cccc(=O)n2C3)cc(I)c1O | i
CCOc1ccc(CN2CCN(c3ccccc3C)CC2)cc1 | +
OC1CCN(CCc2ccccc2)CC1 | i
COc1ccc(CN2CCN(c3cccc(Cl)c3)CC2)cc1O | i
c1ccc(CN2CCN(C3CCCCC3)CC2)cc1 | +
CN1CCN(Cc2ccccc2)CC1 | i
Oc1cccc(CN2CCN(c3ccccc3Cl)CC2)c1 | i
COc1ccc(CN2CCN(c3ccccc3)CC2)cc1O | i
CCc1ccc(CN2CCN(c3ccccc3OC)CC2)cc1 | i
O=[N+]([O-])/C=C/c1ccccc1OCc1ccc(Br)cc1 | i
CCCN(CCO)C1CCCC(C)C1 (stereo unspecified) | i
c1ccc(CCN2CCOCC2)cc1 | i
CN1CCN(Cc2c(Cl)cccc2Cl)CC1 | i
O=[N+]([O-])c1cc2c(cc1CNCCc1cccc(F)c1)OCO2 | i
O=[N+]([O-])c1ccc(N2CCN(Cc3cccc(Cl)c3)CC2)cc1 | i
Cc1ccccc1N1CCN(Cc2ccc([N+](=O)[O-])cc2)CC1 | +
CN(C(=O)Oc1ccc(C(=O)c2ccccc2)cc1)c1ccccc1 | i
O=C(CN1CCN(c2ccc(F)cc2)CC1)Nc1ccc(Cl)cc1C(=O)c1ccccc1 | i
OCCN1CCN(Cc2ccc(F)cc2)CC1 | i
Cc1ccccc1N1CCN(Cc2ccc(F)cc2)CC1 | +
Cc1ccc(CN2CCN(CCO)CC2)cc1 | +
O=C1CN=C(c2ccccc2)c2oc3ccc(Cl)cc3c2N1 | i
COc1ccc(N2CCN(Cc3ccc([N+](=O)[O-])cc3)CC2)cc1 | i
O=C(Cc1ccccc1)N1CCN(Cc2ccc([N+](=O)[O-])cc2)CC1 | i
COc1cc(Br)c(CNCCc2ccc(F)cc2)cc1OC | i

Compound activity from PubChem.
